This is a sample that favours compounds with a hit; in the whole collection about 1.5% have one here.
HePTP inh = inhibitors of human HePTP phosphatase, primary screen, biochemical, absorbance, leukemia target; Tyrosine-protein phosphatase non-receptor type 7 (Homo sapiens), P35236; recombinant HePTP phosphatase activity, OD absorbance; inhibition, % at 20 µM; 110,000 tested, 0.64% active; AID 521, 2006; in the data active means inhibition above about 50%;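 further: plate controls were vehicle for no effect and reference inhibitor for full effect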
Target sequence (P35236 whole entry, looked up): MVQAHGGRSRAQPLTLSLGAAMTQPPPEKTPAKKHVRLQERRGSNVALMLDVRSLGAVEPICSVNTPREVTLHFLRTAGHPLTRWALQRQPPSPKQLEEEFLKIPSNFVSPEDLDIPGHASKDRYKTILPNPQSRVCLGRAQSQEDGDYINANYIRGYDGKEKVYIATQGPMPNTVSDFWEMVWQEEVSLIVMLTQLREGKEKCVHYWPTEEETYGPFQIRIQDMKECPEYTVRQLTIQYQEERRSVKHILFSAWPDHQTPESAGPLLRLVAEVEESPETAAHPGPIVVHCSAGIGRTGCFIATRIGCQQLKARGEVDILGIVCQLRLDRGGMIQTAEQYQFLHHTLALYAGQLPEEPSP
CD11b adhes enh = enhancers of CD11b/CD18 adhesion to fibrinogen, primary screen, K562 cells, luminescence. ATPlite luminescence. AID 1499, 2009. activation, % at 10 µM. Integrin beta-2 (Homo sapiens) + Integrin alpha-M (Homo sapiens), P05107+P11215. 93,000 tested, 0.07% active;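 active means 10 µM primary screen giving 50% or more activity, confirmed by 40% or more on retest at that dose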
PLAP activator = PLAP enzyme activators, biochemical, luminescence, HTS; Alkaline phosphatase, placental type (Homo sapiens), P05187; purified PLAP enzyme, luminescent substrate read-out; stronger effect = higher value; activation fold at 20 µM; 96,000 tested, 1.2% active; AID 696, 2007; in the data active means activation fold above about 2
Mac1 fbg inh = inhibitors of CD11b/CD18 adhesion to fibrinogen, primary screen, K562 cells, luminescence; ATPlite luminescence; Mn2+ added to activate the integrin; inhibition, % at 10 µM; 93,000 tested, 0.54% active;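 active means primary inhibition of 50% or more at 10 µM, then 40% or more on retest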
Active calls of the source: *; · = no result shown; ! = not active in a repeat.

SMILES	HePTP inh	CD11b adhes enh	PLAP activator	Mac1 fbg inh
COc1ccc(S(=O)(=O)Nc2ccc(C)cc2C)cc1Br	8	·	·	·
O=S(=O)(Nc1ccc(O)c(-c2nc3ccccc3o2)c1)c1ccccc1	1	·	·	·
Cc1ccc(SC/C(O)=C(\C#N)c2nc3ccccc3s2)cc1	8	-10	1.1	101*
COc1ccc(/C=C/C(=O)/C=C/c2ccc(N(C)C)cc2)cc1	8	·	·	·
Cc1cc(Cl)ccc1N(CC(=O)N=Nc1c(O)[nH]c2ccccc12)S(C)(=O)=O	·	0	2.1*	2
COc1cccc(Oc2cn[nH]c2-c2ccc(OC)cc2O)c1	0	1	2.2*	17
COc1cc(NC(=O)COc2ccc(-c3ccc(C)cc3)cc2)c(OC)cc1Cl	11	·	·	·
CCNC(=S)NNC(=O)c1cccc(Br)c1	11	·	1.2	·
N#CC1=C(S)N=C(N)C(c2nc(-c3ccccc3)cs2)C12CCCCC2 (centres undefined)	·	-2	2.2*	2
Cc1cc(N/C=C/C(=O)c2ccc(Cl)s2)no1	102*	·	·	·
O=C(NNC(=O)c1ccc(SCC2CCCO2)c([N+](=O)[O-])c1)c1ccc(Cl)c([N+](=O)[O-])c1 (centres undefined)	·	13	2.4*	1
O=C(O)/C=C/c1cccc(N2C(=O)C=CC2=O)c1	89*	·	·	·
COCCNC(=S)Nc1ccc(F)cc1	-11	·	·	·
O=C(Cc1ccc(F)cc1)Nc1cccc2ccccc12	103*	·	·	·
O=C(c1ccccc1)c1ccc2nc[nH]c2c1	5	-2	2*	-1
COc1cc(C2SCC(=O)N2CCc2ccc(OC)c(OC)c2)ccc1O (centres undefined)	-12	·	·	·
COc1cc(/C=C2\Sc3ccccc3C2=O)ccc1OCC#N	6	·	·	·
NC(=O)C1CCN(Cc2nc3cc(Cl)ccc3c(=O)[nH]2)CC1	·	-3	2*	12
COc1cc(CN2CCN(C3C4CC5CC(C4)CC3C5)CC2)cc(OC)c1OC (centres undefined)	-6	·	·	·
O=P(Cc1nnco1)(c1ccccc1)c1ccccc1	0	-3	2.1*	-8
Cc1ccc(-c2nc(N/N=C/c3ccncc3)c3ccccc3n2)cc1	8	-9	1.2	103*
N/C(=N/c1nc2ccccc2o1)NC(=O)Nc1ccccc1	5	·	·	·
CCCCN(C(=O)CSc1nnc(Nc2ccc(C)c(C)c2)s1)c1c(N)n(Cc2ccccc2)c(=O)[nH]c1=O	·	-8	1.9	38
O=C(NC1CCCCC1)Oc1ccc2oc(=O)sc2c1	2	·	·	·
COc1ccc(CCc2nc(-c3ccc(-n4cccc4)cc3)no2)cc1	9	12	0.8	62*
SMILES	HePTP inh	CD11b adhes enh	PLAP activator	Mac1 fbg inh
O=C(CN1CCC(Cc2ccccc2)CC1)NC(=O)NCc1ccco1	3	-2	1.3	1
CC(=O)N1CCC2(CC1)C(C#N)=C(N)Oc1n[nH]c(CSc3ccc(C)cc3)c12	4	0	2*	-5
Cc1ccc(NC(=O)CCC(=O)NNC(=O)c2cccs2)cc1C	·	0	2*	-7
CCn1c(-c2cc3ccccc3cc2O)n[nH]c1=S	·	-5	2.9*	0
Cc1ccccc1-c1noc(-c2ccc(O)cc2)n1	1	0	1.2	74*
O=C(c1ccccc1)N1CCN(c2ncnc3sc4c(c23)CCC4)CC1	·	-10	1.7	51*
COCCOC(=O)c1ccc(NC(=O)c2ccccc2CCc2ccccc2)cc1	-2	·	·	·
Nc1ncnc2nc(SCc3ccc(Cl)cc3Cl)[nH]c12	·	2	2.3*	3
O=C(c1ccc(-c2ccccc2)cc1)N1CCN(C2CC3CCC2C3)CC1 (centres undefined)	71*	·	·	·
O=c1c(-c2ccc(Cl)cc2Cl)coc2c(CN3CCCCCC3)c(O)ccc12	0	·	·	·
CCOC(=O)c1c(-c2ccc(F)cc2)csc1NC(=O)C1CCCCC1C(=O)O (centres undefined)	0	·	·	·
Cc1ccc(OCC(=O)Oc2ccc(C(=O)c3ccccc3)cc2C)c(C)c1	104*	·	·	·
COC(=O)C1=C(C(=O)OC)SC(=C2C(=S)C(C)(C)N(C(=O)c3ccccc3F)c3cc(C)ccc32)S1	-12	·	·	·
Cc1c(/C=C/c2nc3ccccc3c(=O)n2-c2ccc([N+](=O)[O-])cc2)c2ccccc2n1C	81*	·	·	·
Cc1cccc(S(=O)(=O)C(C#N)c2nc3ccccc3nc2N2CC(C)OC(C)C2)c1 (centres undefined)	-1	-9	1.4	95*
CC(C)CC(=O)Nc1nc(=S)ss1	·	-6	1	75*
Cc1nnc(SCc2cnc(-c3ccc(C(C)C)cc3)s2)n1C	3	-6	1.3	70*
Cc1nn(-c2ccccc2)c(C)c1Sc1ccc(Cl)cc1	104*	·	·	·
Cc1cccc(C)c1NC(=O)c1ccc([N+](=O)[O-])cc1Cl	4	·	·	·
COc1ccc(OC)c(NC(=S)NC(NC(=O)c2ccccc2Cl)C(Cl)(Cl)Cl)c1 (centres undefined)	104*	·	·	·
CCc1ccccc1N(CC(=O)Nc1ccc(I)cc1)S(C)(=O)=O	-9	·	·	·
Cc1ccc(N=Nc2c(=O)[nH]n3c(=O)cc(C)[nH]c23)cc1	·	1	2.1*	-3
CCOC(=O)C1=C(c2ccccc2)N=c2s/c(=C\c3ccc(OCC(N)=O)cc3)c(=O)n2C1c1cc(OC)ccc1OC (centres undefined)	11	·	·	·
N#C/C(=C/c1ccc([N+](=O)[O-])o1)C(=O)Nc1cccc(Br)c1	87*	·	·	·
O=C(NNc1ncc(C(F)(F)F)cc1Cl)c1c(Cl)cccc1Cl	·	1	1.3	11
SMILES	HePTP inh	CD11b adhes enh	PLAP activator	Mac1 fbg inh
O=C(Nc1cccnc1)c1ccc(Cl)c(S(=O)(=O)N2CCCCCC2)c1	-3	-2	1.5	12
Cc1ccc(C(=O)CSc2ncn[nH]2)cc1	-1	-5	2.3*	-5
COCCn1c(C)cc(C(=O)COC(=O)c2n[nH]c3ccccc23)c1C	-10	-6	1.6	53*
Clc1ccc(Sc2oc(/C=N/n3cnnc3)cc2Br)cc1	5	-4	0.9	2
Cc1nn(Cc2ccc(Cl)c(Cl)c2)c(C)c1NC(=O)c1cc(-c2ccc3c(c2)OCO3)on1	-22	20	0.8	27
Cc1ccc(-c2nn(-c3ccccc3)c3[nH]c(=O)c(CNCCN(C)C)cc23)cc1	-8	1	2.7*	-2
O=C1C2C3C=CC(CC3)C2C(=O)N1/N=C/c1cccs1 (centres undefined)	0	·	·	·
COc1cc(/C=C2/C(=O)NN(c3ccc(Cl)cc3)C2=O)ccc1O	9	·	·	·
COc1ccc(C2C(C(=O)OCC(=O)NC(C)(C)C)CCC(=O)N2c2ccc(C)cc2)cc1OC (centres undefined)	·	0	1.7	-14
CCCCc1ccc(C2C(C#N)=C(N)SC(N)=C2C#N)s1	-9	-11	1.2	100*
COc1cccc(C(O)c2nc3ccccc3n2C(C)C)c1 (centres undefined)	-9	0	2.4*	0
COc1ccc(/C(C#N)=C\N2CCOCC2)c(OC)c1	-6	·	·	·
COc1ccc(N2C(=O)/C(=C/c3ccc(Br)o3)SC2=S)cc1	51*	·	·	·
CC(C)(C)C(=O)Nc1ncc(C(F)(F)F)cc1Cl	4	11	0.7	-34
Cc1ccccc1C(=O)Nc1nc(=S)ss1	·	-11	1	100*
O=C1/C(=C/c2cccs2)SC(=S)N1c1ccc(Br)cc1	-4	·	·	·
O=[N+]([O-])c1ccc(NC(=S)NCCc2ccc(F)cc2)cc1	·	-10	·	97
Cc1cc(C(=O)O)ccc1-n1c(C)ccc1C	104*	·	·	·

Screens (PubChem)
